Reference: PubChem BioAssay (NCATS)
Where “and” joins values, the source holds several entries; their conditions need not be identical. Equal values may be shown once. Inconclusive results are not listed. Unmarked numbers belong to inactive results. Calls follow the shape of the dose curve; as a rule, active = well fitted inhibition curve with a large enough effect in the signal ratio, with a control signal flat (not every such curve was filed as active); inconclusive = small, poorly fitted or top-dose-only effect, or effect the other way, or a change in a side signal; inactive = no such curve, though single readings can be large or run the other way; the % refers to the signal ratio.

Target: Retinoic acid receptor RXR-alpha (Homo sapiens) (UniProt P19793)
Assay: qHTS assay for small molecule antagonists of retinoid X receptor alpha signaling (AID 588546)
Conditions: HEK293T RXRa-UAS-bla, beta-lactamase ratio, antagonist mode
Source text: NIH Chemical Genomics Center [NCGC] U.S. Environmental Protection Agency [EPA] National Institutes of Environmental Health Sciences [NIEHS] National Toxicology Program [NTP] NCGC Assay Overview The Retinoid X receptor (RXR), a nuclear hormone receptor is expressed in liver, spleen, placenta, epidermis, central nervous system. These receptors are able to form homo and heterodimers with other nuclear receptors and due to this heterodimerizing ability, RXR functions as master regulators producing diverse physiological effects. Three subtypes of RXR exist; alpha, beta and gamma. Retinoid X receptor alpha (RXR-alpha) has potential roles in metabolic signaling pathways, skin alopecia, dermal cysts, cardiac development, insulin sensitization etc. Therefore screening environmental chemicals on RXR-alpha signaling can be used for the studies focused on such therapeutic applications.
NCGC Assay Protocol Summary Using a beta-lactamase reporter-gene under control of Retinoid X receptor--alpha (RXR-alpha) response element, a cell-based assay [GeneBLAzer (RXR-alpha -UAS-bla assay developed by Invitrogen] was used to measure RXR-alpha ligands signaling. GeneBLAzer RXR-alpha -UAS-bla HEK293T cells were used with assay medium containing 2% charcoal-stripped FBS. The assay was performed in clear bottom black Greiner 1536-well plates. Library compounds were measured for their ability to inhibit the reporter gene activity. Compounds were screened in a titration series in 1536-well format. The fluorescence intensity (405 nm excitation, 460/530 nm emission) was measured using an EnVision plate reader. Data was normalized relative to 9-cis-retinoic acid control (500 nM, 100%), and DMSO only wells (basal, 0%). Concentration-response titration points for each compound were fitted to the Hill equation yielding concentrations of half-maximal inhibition (IC50) and maximal response (efficacy) values. qHTS protocol for RXR-alpha beta-lactamase assay in antagonist mode [Step] [Parameter] [Value] [Description] 1. Reagent; 5 uL; 2500 cells/well 2. Incubation; 37 C for 4 hrs 3. Compounds; 23 nL; 0.59 nM to 92 uM 4. Controls (DMSO); 23 nL 5. Agonist (Stimulator); 1uL; 9-cis-retinoic acid at 500 nM and 100 nM final concentrations 6. Incubation; 37 C for 18 hrs 7. Detection reagent; 1 uL of CCF4-dye 8. Incubation; RT for 2 hrs 9. Detection; Fluorescence; Envision plate reader
% is scaled to controls: 0 for no effect and ±100 for the full control effect.

Chain of Retinoic acid receptor RXR-alpha (Homo sapiens) (P19793 whole entry, looked up): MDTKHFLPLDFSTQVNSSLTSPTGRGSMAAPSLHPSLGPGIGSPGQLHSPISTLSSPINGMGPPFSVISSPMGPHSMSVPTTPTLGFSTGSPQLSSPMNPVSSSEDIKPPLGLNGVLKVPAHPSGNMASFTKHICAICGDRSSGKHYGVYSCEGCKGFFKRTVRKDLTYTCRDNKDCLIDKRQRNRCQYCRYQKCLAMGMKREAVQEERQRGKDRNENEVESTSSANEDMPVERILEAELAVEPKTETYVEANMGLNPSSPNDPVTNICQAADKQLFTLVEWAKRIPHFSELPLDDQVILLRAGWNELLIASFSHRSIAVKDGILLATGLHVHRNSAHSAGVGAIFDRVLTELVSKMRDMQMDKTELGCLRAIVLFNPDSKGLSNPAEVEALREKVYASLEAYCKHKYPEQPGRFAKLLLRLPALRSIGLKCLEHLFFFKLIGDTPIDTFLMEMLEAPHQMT

Row | SMILES | max response
1 | C=C(C)C(=O)OCCCCCCCCCC | -3.36%
2 | Cc1ccc2cccnc2c1 | 0.426%
3 | CC(=O)c1ccccn1 | -5.68%
4 | O=Cc1ccccc1Cl | 26.5%
5 | Nc1cccc([N+](=O)[O-])c1 | 1.86%
6 | CCCCC(CC)CO (stereo not given) | 16%
7 | CC=O | -0.48%
8 | CCOc1cc(OCC)c(C(C)=O)cc1OCC | 7.64%
9 | CC1CCC2CC1C2(C)C (stereo not given) | 9.66%
10 | NC=O | -7.48%
11 | CC(C)(C)OC=O | 2.16%
12 | Nc1ccc([N+](=O)[O-])c(N)c1 | -8.62%
13 | CCCC(C)CO (stereo not given) | -5.45%
14 | O=C(O)c1cccc(Cl)c1Cl | -4.53%
15 | O=C(O)CCSSCCC(=O)O | -2.74%
16 | O=C(O)c1ccc(Cl)cc1Cl | 2.21%
17 | CN(C)CCCCl | -2.2%
18 | CCNS(=O)(=O)c1ccc(C)cc1 | 3.72%
19 | C=CCn1c(=O)n(CC=C)c(=O)n(CC=C)c1=O | 6.59%
20 | CC(C)(c1cc(Br)c(OCC(Br)CBr)c(Br)c1)c1cc(Br)c(OCC(Br)CBr)c(Br)c1 (stereo not given) | 2.49%

Row | SMILES | max response
21 | O=[N+]([O-])c1ccccc1CCO | -8.97%
22 | NC(=O)/N=N/C(N)=O | -2.12%
23 | O=C1C=CCCC1 | -1.33%
24 | COC(=O)CCCC(=O)OC | -11%
25 | CCOC(C)(C)C | 3.08%
26 | Cc1ccc(C(C)(C)C)cc1 | 4.12%
27 | Nc1nc2ccccc2[nH]1 | -2.52%
28 | Cc1ccc(Br)cc1 | -0.837%
29 | Oc1c(Cl)ccc(Cl)c1Cl | 17.5%
30 | CCCCCCC=O | 7.58%
31 | CC/C=C/C#N | 10.5%
32 | O=C(O)CNC(=O)c1ccc([N+](=O)[O-])cc1 | 23.2%
33 | CCN(CC)c1cccc(O)c1 | 9.83%
34 | CCCCCCCN | -5.49%
35 | Nc1cccc(C(F)(F)F)c1 | 23% and -15.4%
36 | C=CC(=O)OCCCC | -2.2%
37 | CCOCCOCC | 1.41%
38 | CSCCC=O | 16.4%
39 | CNc1ccccc1 | 29.8%
40 | CCOCCO | 7.78%
